Experimental data: the supplement of paper PMC4166925
± gives the standard deviation of the averaged measurements. Whole data set: some 33,000 sequences, median “E-score (dimensionless, -0.5 to 0.5)” near -0.046, cut for the highest 2% near 0.36. The entries come from a sample that favours the highest values as a whole.

Test system: T1, SpTbr T-box DNA-binding domain (GST fusion)
T1 sequence: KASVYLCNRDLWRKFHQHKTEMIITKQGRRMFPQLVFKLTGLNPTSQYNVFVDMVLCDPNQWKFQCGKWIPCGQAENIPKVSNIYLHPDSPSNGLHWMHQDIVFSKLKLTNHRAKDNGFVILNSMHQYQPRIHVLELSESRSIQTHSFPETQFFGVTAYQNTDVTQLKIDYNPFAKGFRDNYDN
Assay: PBM E-score of 8-mer (E-score (dimensionless, -0.5 to 0.5)); Tbr is Tbrain of the sea star Patiria miniata (Pm) or the sea urchin Strongylocentrotus purpuratus (Sp); higher = stronger binding preference
Details: the construct has about 5 more residues each side
Protocol: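 Universal protein-binding microarray (Agilent AMADID 016060, 60-bp probes with a 35-bp variable region) incubated with 200 nM GST-fused Strongylocentrotus purpuratus Tbr T-box DNA-binding domain (residues 362-554) in PBS pH 7.5. Scored for every ungapped 8-mer (given with its reverse complement) as E-score (range -0.5 to 0.5; >0.45 counts as bound) and Z-score of median probe intensity. Two replicate arrays (datasets 1 and 2).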
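Note: protein at 200 nM in PBS on universal double-stranded arrays.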

Sequence | PBM E-score of 8-mer
AGCATAGC | -0.135 ± 0.061
TCCAATAA | -0.0798 ± 0.025
AGGCGACA | 0.37 ± 0.013
ACACTCCT | 0.193 ± 0.021
CCAATAAC | -0.0379 ± 0.13
CTTCGCAA | 0.341 ± 0.029
CGCGAGCA | 0.275 ± 0.036
ATCGAGAC | 0.0132 ± 0.042
AGTAGGTC | -0.0701 ± 0.038
GCACGTGC | 0.312 ± 0.081
GTTCAATA | -0.174 ± 0.0066
GTCGCGAA | 0.372 ± 0.025
AAACCGCG | 0.0876 ± 0.057
AGAATCGC | 0.165 ± 0.045
CACCTTCG | 0.396 ± 0.017
GAGGTGTA | 0.418 ± 0.014
CACAGGTA | 0.141 ± 0.0043
CACACGTC | 0.451 ± 0.0092
CAACCTAG | -0.0248 ± 0.069
GACCATAC | -0.206 ± 0.012
CCAAATAA | -0.267 ± 0.079
TAAGAGCA | -0.252 ± 0.049

Sequence | PBM E-score of 8-mer
TCTCAAAA | -0.176 ± 0.025
AGAGTGTC | 0.359 ± 0.0099
CACCTCCC | 0.389 ± 0.017
ATCGCAAG | 0.177 ± 0.03
ATGTCTAG | -0.0188 ± 0.02
AACACCCT | 0.4 ± 0.0049
TCGCAAAA | 0.132 ± 0.0091
ATGTTATA | -0.0933 ± 0.013
ATGACCTA | -0.132 ± 0.046
ACCTGCCT | 0.00297 ± 0.084
AATGTGCG | 0.3287 ± 0.0028
CGGTGTTA | 0.3373 ± 0.0021
CCACTTCA | 0.108 ± 0.019
ACGGTGTG | 0.3578 ± 0.0014
AACACGTC | 0.372 ± 0.009
TACGACCA | -0.249 ± 0.12
ACCCGAAC | -0.0199 ± 0.021
AAAAGGTC | -0.00656 ± 0.018
AACGTGCG | 0.32 ± 0.0051
ACTTGATA | 0.108 ± 0.039
CTGATGCA | 0.0385 ± 0.021
ACACCTAA | 0.4637 ± 0.0015

Sequence | PBM E-score of 8-mer
AACACCCG | 0.404 ± 0.01
GCTAACCC | 0.04 ± 0.097
CCGACCCG | -0.073 ± 0.13
CAGTTCTC | 0.143 ± 0.053
ATCAGATA | -0.0339 ± 0.043
ACCTGTGC | 0.151 ± 0.018
AGGCCATA | -0.0266 ± 0.0079
CGCCAGCC | 0.0479 ± 0.008
GGTGAGGA | 0.384 ± 0.0073
AACCTTTA | 0.000765 ± 0.041
GTGTTATA | 0.4 ± 0.034
CTCACCAC | 0.218 ± 0.037
ATCGCACG | 0.345 ± 0.027
CCTTCCGC | 0.168 ± 0.062
ATCTCCAC | 0.0376 ± 0.0077
CAGTGCGA | 0.386 ± 0.0039
AGTGTGAG | 0.4646 ± 0.0021
CCGACCTC | -0.148 ± 0.046
ATGTGTGG | 0.356 ± 0.007
TAGATCCA | -0.288 ± 0.061
GCGACACA | 0.31 ± 0.0039
ACGCCTCG | 0.373 ± 0.019

Sequence | PBM E-score of 8-mer
GAATAGCA | 0.189 ± 0.0036
CGTGAGCA | 0.105 ± 0.039
GCCTGCAC | -0.0663 ± 0.051
ACTGTCAT | 0.196 ± 0.032
ATAGTGTG | 0.388 ± 0.026
GCAAAAAA | -0.111 ± 0.022
ATCACAGG | 0.227 ± 0.05
ATGCTCTG | -0.168 ± 0.038
GATCTCAC | 0.371 ± 0.02
ACAACACT | 0.345 ± 0.0051
AACGCATG | 0.0228 ± 0.0081
CGTGTCGC | 0.254 ± 0.045
CTGGTGCC | 0.141 ± 0.076
GCTCATAC | -0.0299 ± 0.01
TAGGGGCA | -0.127 ± 0.04
CGGTGTGA | 0.456 ± 0.0098
CTCGCGAC | 0.311 ± 0.025
CGTATGCC | -0.271 ± 0.057
AACGAGCG | 0.0213 ± 0.0072
GACCGTCA | 0.0838 ± 0.01
